Source: PubChem
FBPA coupling cs = coupling enzyme interference in Giardia aldolase counter-screen; coupling enzyme system counterscreen, AmpLite Red fluorescence; activity change, negative = inhibition, % at 58.2 µM, hits read low; 0.67% of 290,000 active; in the data active = activity change below about -30%
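Final compound at 57.5 uM, incubated 10 min at RT with coupling enzyme reagent (glyceraldehyde-3-phosphate), then 20 min with substrate and AmpLite Red detection. Fluorescence read at 525/598 nm; tests interference with the coupling assay, not aldolase inhibition.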
Tau fluor cs = counter-screen for tau fibril formation inhibitors; Potency, µM (doses to about 57.7 µM), without a hit: at the highest dose activity change, negative = decrease; tau K18 P301L Alexa594 fluorescence, heparin fibrillization; 0.93% of 280,000 active; also: potency is read from the fitted curve at half-maximal effect; nearly all actives have a fitted effect of over 55% in size
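Human tau K18 P301L (15 uM unlabeled, 0.24 uM Alexa 594-labeled) in 100 mM sodium acetate pH 7 with 20 uM heparin, 6 hr at 37 C. ThT 30 uM added, 1 hr ambient; Alexa 594 FP and total fluorescence read at 555/632 nm.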
Tau FP inhib = blocks human tau fibril formation measured by polarization; P10636; K18 P301L tau heparin fibrillization, Alexa594 FP, 6 h; Potency, µM (series often up to 57.7 µM), for inactives: at the top dose activity, negative = inhibition, usual class: inhibitors; 0.39% of 280,000 active; AID 1468; also: potency is read from the fitted curve at half-maximal effect; nearly all actives have a fitted effect of over 55% in size
Target sequence (P10636 561-689 P618L limits assumed): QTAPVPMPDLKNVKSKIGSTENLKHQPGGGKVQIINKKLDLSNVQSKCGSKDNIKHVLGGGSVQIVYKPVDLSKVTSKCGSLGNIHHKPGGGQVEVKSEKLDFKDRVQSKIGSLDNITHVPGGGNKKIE
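FP of Alexa 594-tau after heparin (20 uM) induction. Substrate: human K18 P301L, 15 uM unlabeled, 0.24 uM labeled. Buffer 100 mM sodium acetate pH 7. 6 hr, 37 C.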
Tau fibril ThT = blocks human tau fibril formation measured by thioflavin T; 2.1% of 270,000 active; recombinant tau K18 P301L, heparin-induced fibrillization, ThT fluorescence; Potency, µM (top dose mostly 57.4 µM), for inactives: at the top dose activity, negative = inhibition, usual class: inhibitors; P10636; also: potency is read from the fitted curve at half-maximal effect; nearly all actives have a fitted effect of over 55% in size
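ThT emission at 510 nm, taken 1 hr after adding 30 uM dye, quantifies aggregates formed when 20 uM heparin acts on human tau K18 P301L for 6 hr at 37 C.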
Sfp PPTase inh = blocks B. subtilis Sfp PPTase activity; Potency, µM, inactives show largest response in the series, negative = inhibition, hits mostly inhibitors; Q9F4F7; Biochemical Sfp PPTase activity, qHTS; AID 1490; 3.5% of 310,000 active;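 also: the enzyme is Sfp with the accession as filed and its product quenches rhodamine fluorescence; potency is read from the fitted curve at half-maximal effect; 0% = enzyme reaction without inhibitor and -100% = no enzyme wells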
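With Hepes-Na pH 7.6 buffer containing 10 mM MgCl2, Sfp (15 nM) modified BHQ-2-YbbR (12.5 uM) using rhodamine-CoA (5 uM). Two reads 30 minutes apart at 525/598 nm yielded each well's rate.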
The depositor's hits bear a star; [ ] = remark or other dose. Hits are enriched below; roughly 5.2% of the tested compounds scored in any of these assays. Unless noted, calls follow the shape of the dose curve; as a rule, active = well fitted curve in the direction sought with a large enough effect; inconclusive = small, poorly fitted or top-dose-only effect, or another doubt; inactive = no such curve, though single readings can be large; an effect the other way counts as inactive or inconclusive. Unless noted, % is scaled to controls: 0 for no effect and ±100 for the full control effect.

`CCOC(=O)C1=CN(C(=O)OC(C)(C)C)C(CN2C(=O)COCC2=O)C1` (centres undefined) gave FBPA coupling cs 3 and Sfp PPTase inh 3%.
CCCn1cc(S(=O)(=O)c2cc(C)ccc2C)c(=O)c2cc(F)c(N3CCCCCC3)cc21 was read as Tau fluor cs -6%, Tau FP inhib 2% and Tau fibril ThT -10%.
`Cc1cc(NC(=O)CN2CCC(C)CC2)no1` gave FBPA coupling cs 0, Tau fluor cs -3%, Tau FP inhib 2%, Tau fibril ThT 0% and Sfp PPTase inh 40µM*.
For Cc1cc(-c2ccccc2)c(C#N)c(=S)[nH]1 the results were FBPA coupling cs 2, Tau fluor cs -1%, Tau FP inhib 1%, Tau fibril ThT -8% and Sfp PPTase inh 28µM*.
`CCOc1ccc(-c2nonc2NC(=O)c2oc3cc(Br)ccc3c2C)cc1` gave Tau fluor cs 2%, Tau FP inhib -10% and Tau fibril ThT 16%.
For O=C1Cc2ccccc2C(=O)N1OCc1ccc(Cl)cc1 the results were FBPA coupling cs -42*, Tau fluor cs -6%, Tau FP inhib 6%, Tau fibril ThT -8% and Sfp PPTase inh -2%.
`CCO/C=C1/C(=O)N(Cc2ccccc2)C(=O)c2ccccc21` gave FBPA coupling cs -44*, Tau fluor cs -5%, Tau FP inhib -5%, Tau fibril ThT -11% and Sfp PPTase inh 31%.
CCc1ccc(Nc2ccc(C(N)=O)cc2[N+](=O)[O-])cc1 was read as FBPA coupling cs 2, Tau fluor cs inconclusive, Tau FP inhib 12%, Tau fibril ThT 13µM* and Sfp PPTase inh -3%.
For Cc1ccc2c(c1)/C(=C/c1ccccc1)C(=O)N2 the results were FBPA coupling cs 0 and Sfp PPTase inh -9%.
`Cc1ccc(-c2ccc(/C=C/C(=O)c3ccccc3)o2)cc1` gave FBPA coupling cs -2, Tau fluor cs -15%, Tau FP inhib -7%, Tau fibril ThT 13µM* and Sfp PPTase inh 11µM*.
COc1ccc(C(=O)NC(=S)SCC(=O)O)cc1 was read as FBPA coupling cs 0, Tau fluor cs -16%, Tau FP inhib inconclusive, Tau fibril ThT inconclusive and Sfp PPTase inh 50µM*.
Screening CN(NC1CC(=O)N(c2ccccc2)C1=O)c1ccccc1 (centres undefined) returned FBPA coupling cs 4, Tau fluor cs -7%, Tau FP inhib -14%, Tau fibril ThT inconclusive and Sfp PPTase inh 45µM*.
Screening CC1CN(c2c(F)c(N)c3c(=O)c(C(=O)O)cn(C4CC4)c3c2F)CC(C)N1 (centres undefined) returned FBPA coupling cs 2, Tau fluor cs -7%, Tau FP inhib 0%, Tau fibril ThT -8% and Sfp PPTase inh 17%.
Screening COc1ccccc1CNC(=O)c1cc2c(=O)n(Cc3cccs3)ccc2nc1C returned Tau fluor cs -1%, Tau FP inhib 11% and Tau fibril ThT -8%.
For Cc1c(C)n(Cc2ccccc2)c2ccc(C(=O)NCC(C)c3ccccc3)cc12 (centres undefined) the results were Tau fluor cs -7%, Tau FP inhib 14% and Tau fibril ThT -6%.
Cc1ccccc1CN1C(=O)CS/C1=N/N=C/c1ccco1 was read as FBPA coupling cs -2, Tau fluor cs -30%, Tau FP inhib -3% and Sfp PPTase inh 45µM*.
`CCOC(=O)c1c(NC(C)=O)c2c3c(sc2n1Cc1cc(C)ccc1C)CCCC3` gave Tau fluor cs 16%, Tau FP inhib -11% and Tau fibril ThT 10%.
For O=C(O)c1ccc(N/N=C/c2ccc(-c3ccc(Br)cc3)o2)cc1 the results were FBPA coupling cs 6 and Sfp PPTase inh 2%.
`O=C(Nc1ccc([N+](=O)[O-])c(NC(=O)C2CCCO2)c1)C1CCCO1` (centres undefined) gave FBPA coupling cs -7, Tau fluor cs -11%, Tau FP inhib -3%, Tau fibril ThT inconclusive and Sfp PPTase inh -6%.
`c1coc(-c2nnc3sc(C4CCCCC4)nn23)c1` gave FBPA coupling cs 1, Tau fluor cs 19%, Tau FP inhib -2%, Tau fibril ThT 20% and Sfp PPTase inh 35µM*.
Screening O=C(NC1CCCCC1)c1ccc2c(c1)N(Cc1cccc(Cl)c1)C(=O)c1ccccc1S2=O (centres undefined) returned Tau fluor cs -12%, Tau FP inhib -2% and Tau fibril ThT -7%.
Screening COc1ccc(OCc2cc(C(=O)N(C)C3CCOCC3)no2)c2ccccc12 returned FBPA coupling cs -37* and Sfp PPTase inh 1%.
`C/C(=N\Nc1ccc(Cl)c(Cl)c1)c1ccc(-n2ccnc2)cc1` gave FBPA coupling cs 0, Tau fluor cs 14µM*[quencher], Tau FP inhib 2%, Tau fibril ThT inconclusive and Sfp PPTase inh -19%.
C=CCOC(=O)C1=C(C)N=c2s/c(=C3\C(=O)N(CC(=O)O)c4ccccc43)c(=O)n2C1c1ccc(OC)cc1 (centres undefined) was read as FBPA coupling cs 5, Tau fluor cs -11%, Tau FP inhib inconclusive, Tau fibril ThT 4µM* and Sfp PPTase inh 25µM*.
`Cc1cccc(C[C@H](C(=O)O)N2C(=O)c3ccc(C(=O)O)cc3C2=O)c1` gave FBPA coupling cs 1 and Sfp PPTase inh 35%.
`CNC(=S)/N=C(/Nc1ccccc1)c1ccccc1` gave FBPA coupling cs 2, Tau fluor cs -3%, Tau FP inhib -7%, Tau fibril ThT -2% and Sfp PPTase inh -85%.
Nc1ncnc2c1ncn2[C@@H]1O[C@H](COP(=O)(O)OP(=O)(O)OP(=O)(O)OP(=O)(O)OC[C@@H]2O[C@H](n3cnc4c(N)ncnc43)[C@@H](O)[C@@H]2O)[C@H](O)[C@H]1O was read as Tau fluor cs -1%, Tau FP inhib 9% and Tau fibril ThT -11%.
CC(C)Oc1ccc(C(=O)N/N=C/c2ccc(-c3ccc(S(=O)(=O)Nc4ncccn4)cc3)o2)cc1 was read as FBPA coupling cs 8, Tau fluor cs -19%, Tau FP inhib -8%, Tau fibril ThT inconclusive and Sfp PPTase inh 79µM*.
`CCOC(=O)c1c(C)n(CCOc2ccccc2)c2ccc(O)cc12` gave FBPA coupling cs 3 and Sfp PPTase inh 71µM*.
Screening COc1cc2[nH]c(=S)n(CCN3CCOCC3)c(=O)c2cc1OC returned FBPA coupling cs 0, Tau fluor cs 4%, Tau FP inhib 6%, Tau fibril ThT -2% and Sfp PPTase inh 18µM*.
